Measured values from PubChem BioAssay (NCI).
About 83,000 compounds went through this panel and 20% of them were active in at least one assay; those are over-represented in the sample as a whole.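 Results are percent growth after 48 hours of single-concentration exposure. 100 means growth as in untreated cells, lower positive values show inhibition; negative values down to -100 show cell death.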 A number with no mark means an inactive call. The source made the active and inactive calls. The calls were made as follows: active = growth percent below 10; inactive = the rest.

test system: MDA-MB-468 breast; experiment: NCI-60 one-dose screen, 48 h (100 = growth as untreated, 0 = no growth, -100 = all killed); settings: 10 µM unless noted

Compound	growth
C[C@]12CC[C@H]3[C@@H](CC[C@H]4C[C@@H](O)CC[C@@]43C)[C@@H]1CC(=O)C2	113%
COc1cc(-c2nn(-c3cccc(NC(=O)c4ccc(N5CCOCC5)c(C(F)(F)F)c4)c3)cc2-c2ccncc2)ccc1Cl	-37.8% (active)
COc1cc2c(cc1-c1c(C)noc1C)ncc1nc(C3CCC(F)(F)CC3)n([C@@H](C)COC(F)F)c12	39.3%
O=S(=O)(c1ccccc1)N1CCCc2ccccc21	104%
CCn1c(CSc2nc3ccccc3c(=O)n2CCc2ccccc2)n[nH]c1=S	85.6%
COc1cc(Nc2ncccc2/C=C/C(=O)c2cc(OC)c(OC)c(OC)c2)cc(OC)c1OC	-2.82% (active)
Clc1ccc2[nH]cc(-c3cncn3CCc3ccc4c(c3)OCO4)c2c1	6.19% (active)
CC(C)(C)Nc1nc2c(OCCc3ccccc3)cccn2c1-c1cccc(F)c1	-30.8% (active)
CCN(CC)CCCNc1cc(OC)cc2nc3cc(Cl)ccc3nc12	11%
COc1ccc(/C=C/c2cc(N3CCOCC3)c3cc(F)c(F)cc3n2)cc1OC	14.5%
CN(C)CCCC1(c2ccc(F)cc2)OCc2cc(-c3cncc4ccccc34)ccc21 (stereo not given)	-4.62% (active)
COc1ccc(Nc2ncccc2/C=C/C(=O)c2cc(OC)c(OC)c(OC)c2)cc1	-62.1% (active)
COc1ccc(C(=O)C[C@]2(O)C(=O)Nc3c(Cl)ccc(Cl)c32)cc1	-7.27% (active)
CN1C(=O)N(C)C2Nn3c(s/c(=C\c4ccccn4)c3=O)=NC21 (stereo not given)	95.6%
CCCCCCCC(=O)SCC/C=C/[C@@H]1CC(=O)NCc2cccc(n2)CN(Cc2ccc3ccccc3c2)CC(=O)N[C@@H](C(C)C)C(=O)O1	7.6% (active)
N#Cc1cccc(NC(=O)c2oc3ccccc3c2-c2cnn(-c3ccccc3)c2)c1	66.6% [50 µM]
COc1ccc(CN2C(=O)/C(=C\C(=O)c3ccc(OCCN4CCCC4)cc3)c3ccccc32)cc1	49.3%
CN1CCN(Cc2ccc(NC(=O)c3cncc(C#Cc4cnc5ccc(N)nn45)c3)cc2C(F)(F)F)CC1	25.5%
COc1ccc(-c2cc3c(C)nc(N)nc3n(C3CCC(OCCO)CC3)c2=O)cn1 (stereo not given)	-50% (active)
COc1cc(-c2ccc[nH]2)[nH]c1/C=C1\N=C(C)C(C(=O)NC(C)C)=C1C	44%

Compound	growth
CCOC(=O)c1ccc[nH]1	100%
Nc1c2c(c(O)c3c1=C(CO)C=N3)=NCCS2=O (stereo not given)	-79.6% (active)
O=C(CC(=O)c1ccccc1O)c1ccccc1	71.9%
CN1C(=O)C(=Cc2coc3ccc(Br)cc3c2=O)C(=O)N(C)C1=O	102%
COc1cccc(NC(=O)Nc2ccc(Oc3ncnc4[nH]c(C)c(C)c34)cc2)c1	125%
COc1cc(OC)c(S(=O)(=O)NNC(=O)c2ccncc2)cc1C(=O)/C=C/c1ccc(C)cc1	38.3%
Cc1nc2nc(C(F)(F)F)[nH]c2nc1C	102%
C#CC[C@@H]1C[C@]2(C)[C@H]3CC[C@@H]4[C@H]5[C@H](C(=C)C)CC[C@]5(C(=O)O)CC[C@@]4(C)[C@]3(C)CC[C@H]2C(C)(C)[C@H]1O	-2.92% (active)
C/C=C/C/C=C/[C@H](C)C[C@H](O)[C@@H]1C[C@@H]2O[C@H]2/C=C/[C@H](O)[C@@H](O)/C=C/C[C@H](C)CC(=O)O1	99.5%
Cc1ccc(N2CCN(C3=C(Cl)C(=O)c4ncccc4C3=O)CC2)cc1	-63.9% (active)
CNC(=O)c1cc(Oc2ccc3nc(NC(=O)NC(C)C)sc3c2)ccn1	34.3%
COc1cc(C(=O)C[n+]2ccccc2)ccc1OC(C)=O	101%
Nc1nc(N)c2c(n1)NC(c1ccc(Cl)cc1)CC(c1ccc(Nc3nc(NCCO)nc(N4CCOCC4)n3)cc1)=N2 (stereo not given)	73.7%
CS(=O)(=O)c1ccc(Cl)c([N+](=O)[O-])c1	103%
COc1cc(/C=N/n2c(CN3CCOCC3)nc3ccccc3c2=O)cc(OC)c1OC	109%
COc1cc2c(cc1-c1c(C)noc1C)ncc1nc(CN3CCOCC3)n([C@H](C)COC(F)F)c12	29.6%
COc1cc(-c2cc(-c3ccc(Nc4ccnc5cc(Cl)ccc45)cc3)nc(N3CCOCC3)n2)cc(OC)c1OC	-43.9% (active)
CSc1nnc(-c2sc3nnc(-c4ccccc4)c(-c4ccccc4)c3c2O)o1	78.9%
COc1cc2c(cc1OC)-c1ccc3cc4c(cc3c1N(CCCN1CCCCC1)C2)OCO4	56.5%
CCNC(=O)Oc1ccc(/C(=C(/C)Cc2ccc(OC)cc2)c2ccc(OCCN3CCCCC3)cc2)cc1	42.4%
